# Results as given in PubChem BioAssay (NCATS).
# Unmarked numbers belong to inactive results. No rule for the calls is given here.
# Test system: HIV-1 nucleocapsid protein NCp7 (binding to TG oligonucleotide)
# Assay: HIV Nucleocapsid (AID 346);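 also: potency is for inhibitors that block NC binding and lower polarization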
# Settings: HIV-1 NC / fluorescein-TGTGTGTG probe, fluorescence polarization
# Procedure, shortened: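 NCp7 100 nM + fluorescein TG4xF 10 nM; Hepes pH 7.5/250mM NaCl/1uM ZnCl2/0.004% PEG 20000; 1 hr RT; FP, 45 s exposure; oligo-only wells as negative control.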
# Potency is read from the fitted curve at half-maximal effect.
row,SMILES,Potency [µM]
1,CCNc1ncc2nc(-c3ccccc3)c(=O)n(-c3ccc(OC)cc3)c2n1,> 20
2,CC(C)NC(=O)N1CCC2(CC1)CCN(C(=O)c1cnccn1)CC2,> 20
3,FC(F)(F)c1ccccc1-c1nc(NC2CC2)c2ccccc2n1,> 20
4,COCC(=O)N1CCC2(CC1)CN(Cc1nccs1)C2,> 20
5,Cc1nc2cnc(OCc3ccccc3)nc2n(Cc2ccc(F)cc2)c1=O,> 20
6,COCC(=O)N1CCC2(CC1)CCN(C(=O)Nc1cccc(F)c1)CC2,> 20
7,CN(Cc1ccco1)c1ncncc1-c1ccccc1Cl,> 20
8,O=c1cnc2cnc(N3CCOCC3)nc2n1C[C@H]1CCCO1,> 20
9,CC(C)CN1CC[C@@]2(CCCN(C(=O)c3cnccn3)C2)C1,> 4
10,COc1ccccc1-c1nc(NCCN2CCOCC2)c2ccccc2n1,> 20
11,Cc1ccccc1-c1ccc2ncnc(NCc3cccs3)c2c1,> 20
12,COc1ccccc1CNc1ccnc(-c2ccccc2C(F)(F)F)n1,> 20
13,Cn1cccc1C(=O)N1CCC2(CCCN(Cc3ccccc3)C2)CC1,> 20
14,Cc1noc(C)c1C(=O)N1CCC[C@@]2(CCN(Cc3cc(C(F)(F)F)cc(C(F)(F)F)c3)C2)C1,> 20
15,N#Cc1ccc(CN2CC3(CCN(C(=O)c4ccco4)CC3)C2)cc1,> 20
16,COc1cccc(-c2cncnc2NCc2cnc(C)cn2)c1,> 20
17,COCCn1c(=O)c(-c2cc(F)cc(F)c2)nc2cnc(OC)nc21,> 20
18,Cc1noc(C)c1-c1cncnc1NCc1ccccc1,> 20
19,CS(=O)(=O)N1CCC[C@@]2(CCN(C(=O)Nc3cccc(F)c3)C2)C1,> 20
20,CS(=O)(=O)N1CCC2(CCCN(C(c3ccccc3)c3ccccc3)C2)CC1,> 20

row,SMILES,Potency [µM]
1,Cc1ccccc1-c1nc(NC2CC2)c2ccccc2n1,> 20
2,CC(C)CN1CCCC2(CCN(C(=O)c3ccco3)CC2)C1,> 20
3,COc1ccccc1CNc1ccnc(-c2ccc(N(C)C)cc2)n1,> 20
4,COC(=O)N1CCC[C@@]2(CCN(Cc3nccs3)C2)C1,> 20
5,COCCn1c(=O)c(-c2cccs2)nc2cnc(OC)nc21,> 20
6,COc1ccc(CNc2nc(-c3cccnc3)nc3ccccc23)c(OC)c1,> 20
7,COCCn1c(=O)c(-c2ccccc2)nc2cnc(Nc3cccc(OC)c3)nc21,> 20
8,COc1ccc(Oc2ncc3nc(-c4ccc(F)cc4)c(=O)n(C)c3n2)cc1,> 20
9,COc1ccc(NC(=O)N2CC[C@@]3(CCCN(C(=O)c4ccco4)C3)C2)cc1,> 20
10,N#Cc1ccccc1-c1ccc2ncnc(NCc3ccccc3)c2c1,> 20
11,CC(=O)NCCNc1ncnc2ccc(-c3ccccc3C#N)cc12,> 20
12,O=C(c1csnn1)N1CCC2(CCCN(c3cccc(-c4ccccc4)c3)C2)CC1,> 20
13,O=C(c1cc(C(F)(F)F)cc(C(F)(F)F)c1)N1CCC2(CCCN(c3ccccc3)C2)CC1,> 20
14,N#Cc1ccc(CN2CCC3(CC2)CCN(C(=O)c2csnn2)CC3)cc1,> 20
15,Cc1cnc(CNc2cc(-c3ccc(N(C)C)cc3)ncn2)cn1,> 20
16,Cc1noc(C)c1-c1cc(NCCN2CCOCC2)ncn1,> 20
17,Cc1noc(C)c1C(=O)N1CCC2(CCCN(C(=O)NC(C)C)C2)CC1,> 20
18,CN(C)c1ncc2nc(-c3cc(F)cc(F)c3)c(=O)n(Cc3ccc(F)cc3)c2n1,> 20
19,COc1ccc(NC(=O)N2CC[C@@]3(CCCN(C(=O)c4cccc(F)c4)C3)C2)cc1,> 20
20,O=C(c1cnccn1)N1CCC2(CC1)CN(c1ccccc1)C2,> 20
